About 83,000 compounds went through this panel and 20% of them were active in at least one assay; those are over-represented in the sample as a whole.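 Plates (96-well) were seeded with cells, treated with compound at one concentration, and incubated for 48 hours before percent growth was determined.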 Unmarked numbers belong to inactive results. Active and inactive are the calls of the source. Rule for the calls: active = growth percent below 10; inactive = the rest.

Our source for the growth values is PubChem BioAssay (NCI).

Assay in all cases: NCI-60 one-dose screen, 48 h (100 = growth as untreated, 0 = no growth, -100 = all killed)
Experiment [1] relates to NCI-H226 lung. The settings on record: 10 µM unless noted.
Experiment [2] has as its system NCI-H322M lung. The following applies: 10 µM unless noted.
Experiment [3] relates to NCI-H460 lung. The following applies: 10 µM unless noted.
Experiment [4] has as its system HOP-92 NSCLC. The following applies: 10 µM.
Experiment [5] concerns NCI-H522 lung. The following applies: 10 µM.
Experiment [6] concerns A549/ATCC NSCLC. The following applies: 10 µM unless noted.
For experiment [7], the system named is 786-0 renal. The settings on record: 10 µM unless noted.
In experiment [8] the test system is COLO 205 colon. The settings on record: 10 µM unless noted.
For experiment [9], the system named is HOP-62 NSCLC. The settings on record: 10 µM unless noted.

Take `C/C(CCC(=O)O)=N/Nc1ccc([N+](=O)[O-])cc1`: the growth in [1] was 93.3%; in [2], 93.5%; in [3] it was 38%; in [4] it was 74.9%; in experiment [5] it was 61.2%; in [6], 54%. The growth in experiment [7] was 45.7%.
As for `CCOC(=O)c1cc(C(=O)c2ccc(Br)cc2)n2cc(C)cc(C)c12`, the growth is 87.2% in [1]; 96.7% in experiment [2]; 95.9% in experiment [3]; 77.9% in [4]; 77.3% in experiment [5]; 75.7% in experiment [6]. Moreover, the growth in experiment [7] was 96.3%.
Regarding `CCOC(=O)c1cc(-c2ccc(OC)cc2)[nH]c1NNC(=O)CCOC`, the growth in experiment [1] was 105%; in experiment [2], 118%; in experiment [3] it was 119%; in [4], 73.1%; in experiment [5], 98%; in experiment [6] it was 99.9%. Also, the figures for the growth in experiment [7] and in experiment [8] were 84.3% and 109%, respectively.
In the case of `O=C(N/N=C\c1ccc(-c2ccc(Br)cc2)o1)c1cc2oc(-c3cccc(C(F)(F)F)c3)cc2[nH]1`, the growth in experiment [1] is 106%; in experiment [2] it was 70.6%; in experiment [3] it was 91.5%; in experiment [4], 111%; in [5], 122%; in experiment [6] it was 38.3%. Further, the growth in experiment [8] is 107%.
As to `COc1cc2ncnc(-n3ncc4cc(NC(=O)Nc5ccc(Cl)c(C)c5)ccc43)c2cc1OC`, the growth was 85.9% in [1]; 88.7% in [2]; 102% in [3]; 93.7% in experiment [4]; 86.9% in [5]; 99.9% in [6]. Moreover, the growth in experiment [7] was 77.5%.
In the case of `CC(=O)Nc1nc(C)c(C(=O)NNS(=O)(=O)c2ccccc2)s1`, the growth was 112% in [1]; 99.4% in experiment [2]; -98.9% (active) in experiment [9]; 110% in [3]; 103% in experiment [6]; 92.6% in experiment [7]. For the same compound, the growth in [8] is 119%.
In the case of `CC(=O)Nc1nc(C)c(C(=O)NNC(=O)Nc2ccccc2)s1`, the growth in [1] is 7.19% (active); in experiment [2], 120%; in experiment [3] it was 108%; in [4] it was 60.6%; in experiment [5], 64.5%; in experiment [6], 99.1%. Moreover, the growth in experiment [7] is 110%; in experiment [8] it was 105%.
Turning to `CCCCCCCCCCCCCCCCC(=O)O.CCCCCCCCCCCCCCCCCC(=O)O.CCCCCCCCCCCCCCCCCC(=O)O.CCCCCCCCCCCCCCCCCC(=O)O.CCCCCCCCCCCCCCCCCC(=O)O.CO[CH-]OC12COC1CC(O)C1(C)C(O)C(OC(C)O)C3=C(C)C(OC(=O)C(O)C([NH-])c4ccccc4)CC(O)(C(OC(=O)c4ccccc4)C21)C3(C)C.[Cu+].[Zn].[Zn].[Zn].[Zn].[Zn]` (stereo unspecified), the growth in [1] is 73.2%; in experiment [2], 28.6%; in experiment [9], 56.4%; in experiment [4], 41.5%; in experiment [5], 16.4%; in [6], 27.8%. Besides, the growth in [7] was 41.7%; in [8] it was 14.7%.
For `O=S(=O)(O)CCI`, the growth in [1] is 95.9%; in [2], 101%; in [3], 104%; in [4] it was 103%; in experiment [5] it was 103%; in experiment [6], 114%. The growth in experiment [7] is 106%; in experiment [8], 111%.
As to `O=P(OCCCl)(OCCCl)C(O)c1ccccc1Cl` (stereo unspecified), the growth in [1] is 100%; in experiment [2], 97%; in [9] it was 96.2%; in [3] it was 115%; in experiment [6] it was 111%; in [7], 110%. For the same compound, the growth in experiment [8] was 101%.
For the compound `Cc1cc2cn3c4ccc(O)cc4nc(N)c3c2cc1C`, the growth in experiment [1] was 45.9%; in experiment [2], 7.56% (active); in experiment [9], 13.6%; in [3], -36.1% (active); in experiment [6] it was 8.84% (active); in [7], 13.5%. Moreover, the growth in experiment [8] is -56.4% (active).
For `O=C1C(Cl)=C(SC2=NCCN2)C(=O)c2ccccc21`, the growth in experiment [1] is 91.7%; in [2] it was 99.5%; in experiment [9] it was 98.8%; in experiment [6], 95.2%; in experiment [7], 99.2%; in experiment [8], 111%.
For the compound `COc1ccc(-c2nc(Nc3nc4ccccc4[nH]3)nc(N)c2C#N)cc1`, the growth in [1] is 85.4%; in experiment [2], 111%; in experiment [4], 88.6%; in [5] it was 92.5%; in experiment [6], 106%; in [7], 102%. In addition, the growth in experiment [8] was 81.4%.
With `Cc1cc(CSc2ccc(Cl)cc2)ccc1N`, the growth in experiment [1] is 82.9%; in [2] it was 98.2%; in experiment [9] it was 110%; in experiment [4] it was 85.2%; in [5], 81.5%; in [6], 60.3%. For the same compound, the results for the growth in experiment [7] and in experiment [8] were 69.8% and 107%, respectively.
With `CCOC(=O)C1=C(C(F)(F)F)NC(=O)NC1CN1C(=O)c2ccccc2C1=O` (stereo unspecified), the growth in [1] is 111%; in experiment [2], 107%; in experiment [3], 112%; in experiment [4], 60.8%; in experiment [5], 115%; in experiment [6], 115%. Also, the growth in [7] is 104%; in experiment [8], 116%.
In the case of `COc1ccc(CN2C(=O)/C(=C\C(=O)c3ccc(OCCN4CCCCC4)cc3)c3ccccc32)cc1`, the growth in experiment [1] is 89.6%; in experiment [2], 91.4%; in experiment [3] it was 94.7%; in [4], 39%; in [5], 26%; in [6] it was 96.4%. For the same compound, in experiment [7], the growth is 37.4%.
Turning to `COc1cc2c(c3c1c(=O)c1cccc(F)c1n3C)C=CC(C)(C)O2`, the growth in [1] is 110%; in [2], 79.5%; in experiment [9], 99.2%; in [3], 102%; in experiment [6], 89.4%; in experiment [7], 103%. Further, the growth in experiment [8] was 102%.
For `NC(CSC(c1ccccc1)(c1ccccc1)c1ccccc1)C(=O)NCC(=O)O` (stereo unspecified), the growth was 99.6% in [1]; 47.9% in experiment [2]; 80% in experiment [9]; 95.2% in experiment [3]; 86.8% in experiment [6]; 71.3% in experiment [7]. Further, the growth in experiment [8] is 16.6%.
